Pf Dd2 inh: inhibitors of Plasmodium falciparum Dd2 growth; Potency, µM (titrated, usually from 28.9 µM), actives largely listed as inhibitors; hit rate 4.3% among 120,000; AID 1347417; P. falciparum Dd2 growth, SYBR Green, 72 h; active = well fitted inhibition curve with a large enough effect; note: nearly all actives have a fitted effect of over 65% in size
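Readout: SYBR Green fluorescence, 485 nm excitation, 535 nm emission, after ~16 h lysis at 37C. Before that, Dd2-infected red cells (2.5% hematocrit) grew 72 h with compound, 29 uM top final concentration.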
Numbers stand for hits; . = inactive; [ ] = remark or other dose. The sample as a whole holds a higher share of hits than the screen did.

SMILES	Pf Dd2 inh
Cc1cccc(NC(=O)Cn2nc3n(c2=O)CCCCC3)c1C	.
NC(c1ccccc1)c1nnc2n1CCN(C(=O)N1CCCCC1)C2 (stereo not given)	.
CCc1nn(-c2ccccc2)c(Oc2ccccc2F)c1CCC(=O)NCCOC	.
CN(C)C[C@@H]1CN(c2ncccn2)C[C@H]1NC(=O)c1cnco1	.
CN1[C@@H](CCC(=O)N2CCCC2)CNC(=O)[C@@H]2[C@H]1CCN2Cc1ccc(C(F)(F)F)cc1	.
COCCCNc1nc2c(S(=O)(=O)c3ccccc3)nnn2c2ccccc12	.
O=C(c1ccc(Cl)cc1)N1CCC2(C1)C(=O)N(Cc1ccccc1)c1ccccc12 (stereo not given)	.
CC(=O)Nc1ccc(CN2CCOC[C@H]2c2ncc(-c3ccc(F)cc3F)[nH]2)cc1	.
Cc1ccc(CN2CC[C@@](C)(O)[C@H](N3CCCC3)C2)o1	.[5.79 µM]
CCn1c2c(c(=O)n1-c1ccccc1)CCN(Cc1cncc(OC)c1)C2	.
CCN(CC)c1ccc(NC(=O)CCS(=O)(=O)c2cccc3nsnc23)c(C)c1	.
FC(F)(F)c1ccc(N2C3CCC2CN(Cc2cccc(Cl)c2)C3)cc1	.
COc1ccc(CCNC(=O)C(=O)Nc2ccccc2F)cc1	.
CN1C(=O)c2ccccc2Sc2ccc(NC(=O)N3CCN(c4ccccc4F)CC3)cc21	13µM
CCOc1cc(CNC(=O)C2CCN(c3nc4ccccc4[nH]3)CC2)cc(OCC)c1OCC	.
CCCNC(=O)C1CCN(C(=O)N2CC(C)Oc3ccccc32)CC1 (stereo not given)	.
Cc1ccc(CN2C(=O)c3ccccc3Sc3ccc(C(=O)OCc4ccco4)cc32)cc1	.
COCCNC(=O)[C@H]1C[C@H](Oc2ccccc2)CN1S(=O)(=O)c1ccc(OC)cc1	.
Cc1ccc(NC(=O)C(=O)NCC(c2cccnc2)N2CCOCC2)cc1Cl (stereo not given)	.
CCCn1c2ccc(F)cc2c2nnc(SCCN3CCCCC3)nc21	7.94µM
C[C@@]1(O)CCN(C(=O)c2cc(C(F)(F)F)ccc2Cl)C[C@@H]1O	.
CCOCc1nc(C2CCCN(C(=O)c3ccc(OC)cc3OC)C2)no1 (stereo not given)	.
Cc1ccc(NC(=O)c2sc(-n3nc(C)c(Cc4ccc5c(c4)OCO5)c3C)nc2C)cc1Cl	.
Cc1c(C(=O)NCCN(C)C)oc2c1-c1nn(Cc3cccc(Cl)c3)cc1CC2	.
Oc1ccccc1-c1cc(-c2cccnc2)c2cncn2c1	0.35µM
SMILES	Pf Dd2 inh
Cc1ccc(C(CC(=O)N2CCC(C)CC2)c2cn(C)c3ccccc23)cc1 (stereo not given)	.
CCN(CC)CCCNc1cc(-c2ccccc2)nc(C)n1	.
O=C1c2c(nc(CNc3ccc(OC(F)(F)F)cc3)n2Cc2ccccc2)NCCN1CCN1CCOCC1	5µM
COc1ccc(CN2C(=O)O[C@@H]3CN(S(=O)(=O)N(C)C)C[C@@H]32)cc1OC	.
CCn1cc(C(=O)N2CCc3nc(NC)nc(C(=O)N4CCCC4)c3C2)c(C)n1	.
COc1ccc(-c2nc3sc(CCNC(=O)c4ccc(C(C)(C)C)cc4)c(C)n3n2)cc1	1.12µM
c1ccc(-c2nnc3ccc(Nc4ccc(N5CCOCC5)cc4)nn23)nc1	.
O=C(c1ccc(F)cc1)N1CC[C@H]2COC(=O)N2c2cc(F)ccc2C1	.
COc1cc2cc(CN3CCC[C@@H]3CO)c(-c3cccc(Cl)c3)nc2cc1OC	12.6µM
CCOc1cccc(CC(=O)NCc2ccc3c(c2)CCN3C(=O)c2cccc(C)c2)c1OCC	.
Cc1ccc(N2C(=S)N[C@H]3[C@@H](O)[C@H](O)C[C@@H](C(=O)N4CCCCC4)[C@H]32)cc1	.
COC(=O)c1c(NC(=O)c2ccc(S(=O)(=O)N(C)C3CCCCC3)cc2)sc2c1CCN(C)C2	8.9µM
COCC(=O)N(C1CCOCC1)C1CCN(C(=O)Cc2cccc(OC)c2)CC1	.
CCO[C@H]1CN(Cc2ccc(OC)c(OCc3cccc(F)c3)c2)C[C@@H]1O	13µM
CN(C1CCCCC1)S(=O)(=O)c1ccc2c(c1)c(=O)c(C(=O)N1CCN(c3ccc(F)cc3)CC1)cn2C	.
COc1ccc(CN2C(=O)[C@@H]3C[C@@H](CN3Cc3ccc(S(C)(=O)=O)cc3)Oc3ccccc32)cc1	.
Cc1ccc(NC(=O)C2CCCN(S(=O)(=O)c3cccc4nsnc34)C2)c(C)c1 (stereo not given)	.
COc1ccc(C(=O)CC2(O)C(=O)N(Cc3ccccc3Cl)c3ccccc32)cc1 (stereo not given)	.
CC(C)(C)C(=O)Nc1nc2c(s1)C[C@@H]1[C@](C)(CO)[C@H](O)CC[C@@]1(C)[C@@H]2CC(=O)O	.
CC(C)CNC(=O)C1c2ccccc2C(=O)N(C2CCCC2)C12CCCC2 (stereo not given)	.
CSc1ccc(NC(=O)c2nnn3c2COC(c2ccc(C)cc2)C3)cc1 (stereo not given)	.
Cc1cc2cc(-c3c(C)noc3C)nc(-c3cccc([S+](C)(=O)[O-])c3)c2o1	.
Cc1ccc(C)c(C(=O)N2CCC(c3n[nH]c(=O)n3-c3ccccc3)CC2)c1	.
COc1ccc(CN2Cc3[nH]cnc3C[C@H]2C(=O)NCc2ccc(C#N)cc2)c2ccccc12	.
O=C1NCN(Cc2ccc(Cl)cc2)C12CCN(Cc1ccccn1)CC2	.
c1ccc(OCCC2CCNC2)cc1 (stereo not given)	.
COc1cccc(C(=O)c2cn(CC(=O)NCCc3ccccc3)c3nc(C)ccc3c2=O)c1	.
COc1ccc(CCC(=O)NCc2ccc3c(c2)CCN3C(=O)c2ccccc2)cc1	6.31µM
CC1=C[C@@H](CN(C)CCO)[C@H](C(C)C)C[C@H]1Cc1nnc(-c2ccc(N(C)C)cc2)o1	2.51µM
CC(C)c1ccc(C(=O)N2CC(C(=O)NCCc3ccncc3)C3(CCOCC3)C2)cc1 (stereo not given)	.

Compound activity: PubChem BioAssay, National Center for Advancing Translational Sciences (NCATS)
